We go through twelve compounds from PubChem BioAssay (EPA / NIEHS).

Assay [1] relates to zebrafish Estrogen Receptor (ER2a), gene 317734. The assay can be described thus: ATG_zfER2a_XSP2: Attagene TRANS-FACTORIAL Multi-Species (XSP2) HepG2 Assay for zebrafish Estrogen Receptor (ER2a) (AID 2283818).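 Further: hits raise reporter mRNA so AC50 reflects activation of zebrafish ER2a.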 In a few lines:
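HepG2 cells transiently transfected with GAL4-UAS reporter units and chimeric zebrafish ER2a-Gal4, exposed 24 h; medium contains 3 nM 6-alpha-fluorotestosterone and 1.5 nM norgestrel. Reporter mRNA quantified by RT-PCR, HpaI digestion, capillary electrophoresis; gain versus DMSO.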

In assay [2] the test system is frog Estrogen Receptor (ER), gene 398734. Nature of the assay: ATG_frER1_XSP2: Attagene TRANS-FACTORIAL Multi-Species (XSP2) HepG2 Assay for frog Estrogen Receptor (ER) (AID 2283821).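 Further: hits raise reporter mRNA above DMSO baseline so potency means agonist or activator.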 In a few lines:
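HepG2 cells transiently transfected with GAL4-UAS reporter units expressing a chimeric frog ER-Gal4 protein; 24 h exposure. Reporter mRNA quantified by RT-PCR, fluorescent labelling and capillary electrophoresis; gain of signal fitted against DMSO baseline.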

Assay [3] in a line: ATG_M_19_XSP2: Attagene TRANS-FACTORIAL Multi-Species (XSP2) HepG2 Assay for M32 Transcription Factor (Internal Marker) (AID 2283822). The method, then: (§1) ATG_XSP2_multi-species_TRANS is a cell-based, multiplexed assay created by modifying the existing Attagene TRANS-FACTORIAL system to include a panel of nuclear receptors from some or all the following species: human (Homo sapiens), mouse (Mus musculus), frog (Xenopus laevis), zebrafish (Danio rerio), chicken (Gallus gallus), and turtle (Chrysemys picta). The ECOTOX-FACTORIAL format uses HepG2, a human liver cell line, with measurements taken at 24 hours after chemical dosing in a 24-well plate. Xsp2 included 3 nM 6-alpha-fluorotestosterone and 1.5 nM norgestrel to stimulate the androgen receptor.ATG_M_19_XSP2 is one of 29 assay components measured or calculated from the ATG_XSP2_multi-species_TRANS assay. It is designed to make measurements of mRNA induction, a form of inducible reporter, as detected with fluorescence intensity signals by Reverse transcription polymerase chain reaction (RT-PCR) and Capillary electrophoresis technology.This assay endpoint, ATG_M_19_XSP2, was analyzed in the positive analysis fitting direction relative to DMSO as the negative control and baseline of activity. Using a type of inducible reporter, measures of mRNA for gain-of-signal activity can be used to understand the background control at the transcription factor-level as they relate to the gene. Furthermore, this assay endpoint can be referred to as a secondary readout, because this assay has produced multiple assay endpoints where this one serves a background control function. To generalize the intended target to other relatable targets, this assay endpoint is annotated to the background measurement intended target family, where the subfamily is internal marker.
(§2) Human liver HepG2 cells are transiently transfected with multiple reporter transcription units (MRTUs) in 6-well plates using FuGene 6 reagent (Roche; 3 ml FuGene/1 mg DNA). The MRTU constructs are regulated by a cis-regulating element (promoter). […] A major difference between the CIS and TRANS system is that in CIS activities of endogenous TFs are measured, whereas the TRANS assay evaluates changes in activities of exogenous, chimeric NR-Gal4 proteins. […] At the end of 24 hour incubation, total RNA was isolated using TriZol reagent (Invitrogen). The isolated RNA is then reverse-transcribed using oligo(dT) primer and Mo-MLV reverse transcriptase (Invitrogen) with DNAse I (Ambion) treatment for 30 min. The one-tenth of the produced cDNA was amplified by PCR using Taq DNA polymerase (Invitrogen) and two reporter sequence-specific primers. The PCR products were fluorescently labeled by primer extension with 6-arboxyfluorescein (6-FAM) 5'-labeled reporter sequence-specific primer (2 min at 95 C, 20 s at 68 C and 10 min at 72 C) and these products were digested with 5U of HpaI (New England Biolabs) for 2h at 37 C. The fragments were purified using Qiaquick PCR columns (Qiagen), analyzed on an ABI 3130xL genetic analyzer (Applied Biosystems) with peak positions identified by using a set of X-rhodamine (ROX)-labeled MapMarker1000 molecular weight standards (BioVentures). The raw capillary electrophoresis data was processed using Attagraph software (Attagene).

Assay [4] concerns zebrafish Estrogen Receptor (ER2b), gene 317733. Nature of the assay: ATG_zfER2b_XSP2: Attagene TRANS-FACTORIAL Multi-Species (XSP2) HepG2 Assay for zebrafish Estrogen Receptor (ER2b) (AID 2283823).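 Further: fitted upward as reporter gain over DMSO so potency reflects activation.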 In a few lines: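 Cells used were HepG2, transiently transfected with chimeric nuclear receptor-Gal4 reporter units. After 24 h of chemical treatment, reporter transcripts were amplified by RT-PCR, labelled and sized by capillary electrophoresis, with induction analysed relative to DMSO.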

Assay [5] in a line: ATG_M_32_XSP2: Attagene TRANS-FACTORIAL Multi-Species (XSP2) HepG2 Assay for M19 Transcription Factor (Internal Marker) (AID 2283826). On the procedure: as §1, with “receptor.ATG_M_32_XSP2” for “receptor.ATG_M_19_XSP2”, “ATG_M_32_XSP2,” for “ATG_M_19_XSP2,”
as §2

In assay [6] the test system is frog Estrogen Receptor (ER2), gene 100174814. The assay can be described thus: ATG_frER2_XSP2: Attagene TRANS-FACTORIAL Multi-Species (XSP2) HepG2 Assay for frog Estrogen Receptor (ER2) (AID 2283828). In a few lines:
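HepG2 cells transiently transfected with multiplexed GAL4-UAS reporter units expressing chimeric frog ER2–Gal4 protein; reporter mRNA measured 24 h after chemical dosing by RT-PCR, fluorescent labeling and capillary electrophoresis. Gain-of-signal fitted relative to DMSO baseline.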

For assay [7], the system named is chicken Androgen Receptor (AR), gene 422165. The assay can be described thus: ATG_chAR_XSP2: Attagene TRANS-FACTORIAL Multi-Species (XSP2) HepG2 Assay for chicken Androgen Receptor (AR) (AID 2283819).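 Further: hits raise reporter mRNA above DMSO so potency is for activation.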 In a few lines: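 HepG2 cells transiently transfected with chicken AR–GAL4 chimeric reporter constructs, stimulated with 3 nM 6-alpha-fluorotestosterone plus 1.5 nM norgestrel, dosed 24 h. Reporter mRNA quantified by RT-PCR and capillary electrophoresis; gain of signal fitted versus DMSO.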

Assay [8] relates to frog Androgen Receptor (AR), gene 399456. The assay can be described thus: ATG_frAR_XSP2: Attagene TRANS-FACTORIAL Multi-Species (XSP2) HepG2 Assay for frog Androgen Receptor (AR) (AID 2283824).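 Further: actives raise reporter signal above DMSO so AC50 reflects agonist-like induction.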 In a few lines:
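HepG2 cells transiently transfected with GAL4-UAS reporter units and frog (Xenopus laevis) AR-Gal4 chimera; reporter mRNA measured 24 h after dosing by RT-PCR and capillary electrophoresis. Gain of signal fitted relative to DMSO baseline.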

Assay [9] concerns zebrafish Androgen Receptor (AR), gene 100005148. The assay can be described thus: ATG_zfAR_XSP2: Attagene TRANS-FACTORIAL Multi-Species (XSP2) HepG2 Assay for zebrafish Androgen Receptor (AR) (AID 2283825).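 Further: hits raise reporter mRNA above DMSO so AC50 reflects agonist-type gain.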 The method, then: ATG_XSP2_multi-species_TRANS is a cell-based, multiplexed assay created by modifying the existing Attagene TRANS-FACTORIAL system to include a panel of nuclear receptors from some or all the following species: human (Homo sapiens), mouse (Mus musculus), frog (Xenopus laevis), zebrafish (Danio rerio), chicken (Gallus gallus), and turtle (Chrysemys picta). The ECOTOX-FACTORIAL format uses HepG2, a human liver cell line, with measurements taken at 24 hours after chemical dosing in a 24-well plate. Xsp2 included 3 nM 6-alpha-fluorotestosterone and 1.5 nM norgestrel to stimulate the androgen receptor.ATG_zfAR_XSP2 is one of 29 assay components measured or calculated from the ATG_XSP2_multi-species_TRANS assay. It is designed to make measurements of mRNA induction, a form of inducible reporter, as detected with fluorescence intensity signals by Reverse transcription polymerase chain reaction (RT-PCR) and Capillary electrophoresis technology.The assay endpoint ATG_zfAR_XSP2 was analyzed in the positive analysis fitting direction relative to DMSO as the negative control and baseline of activity. […] Furthermore, this assay endpoint can be referred to as a primary readout, because this assay has produced multiple assay endpoints where this one serves a reporter gene function. […]

Assay [10] concerns the target human Androgen Receptor (AR), AR (gene 367) (UniProt P10275). The assay can be described thus: ATG_hAR_XSP2: Attagene TRANS-FACTORIAL Multi-Species (XSP2) HepG2 Assay for human Androgen Receptor (AR) (AID 2283820). In a few lines: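 HepG2 cells transiently transfected with GAL4-UAS reporter units driven by chimeric NR-Gal4 proteins, stimulated with 3 nM 6-alpha-fluorotestosterone plus 1.5 nM norgestrel. Reporter mRNA quantified 24 h after dosing by RT-PCR and capillary electrophoresis; gain-of-signal versus DMSO.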

Several values for one entry are separate records, joined by “and”; a condition that tells them apart may be missing. Identical values can stand only once. Inconclusive results are not listed. More than one record can exist for a structure, and the calls need not agree. Activity calls are given as the source filed them. How the source made its calls: active means hit-call score of the fitted dose curve at least 0.9, where 1 is the maximum; inconclusive means response in the unintended direction; inactive means score below 0.9.

Chain of human Androgen Receptor (AR), AR (gene 367) (P10275 whole entry, looked up, the tested form may be a part): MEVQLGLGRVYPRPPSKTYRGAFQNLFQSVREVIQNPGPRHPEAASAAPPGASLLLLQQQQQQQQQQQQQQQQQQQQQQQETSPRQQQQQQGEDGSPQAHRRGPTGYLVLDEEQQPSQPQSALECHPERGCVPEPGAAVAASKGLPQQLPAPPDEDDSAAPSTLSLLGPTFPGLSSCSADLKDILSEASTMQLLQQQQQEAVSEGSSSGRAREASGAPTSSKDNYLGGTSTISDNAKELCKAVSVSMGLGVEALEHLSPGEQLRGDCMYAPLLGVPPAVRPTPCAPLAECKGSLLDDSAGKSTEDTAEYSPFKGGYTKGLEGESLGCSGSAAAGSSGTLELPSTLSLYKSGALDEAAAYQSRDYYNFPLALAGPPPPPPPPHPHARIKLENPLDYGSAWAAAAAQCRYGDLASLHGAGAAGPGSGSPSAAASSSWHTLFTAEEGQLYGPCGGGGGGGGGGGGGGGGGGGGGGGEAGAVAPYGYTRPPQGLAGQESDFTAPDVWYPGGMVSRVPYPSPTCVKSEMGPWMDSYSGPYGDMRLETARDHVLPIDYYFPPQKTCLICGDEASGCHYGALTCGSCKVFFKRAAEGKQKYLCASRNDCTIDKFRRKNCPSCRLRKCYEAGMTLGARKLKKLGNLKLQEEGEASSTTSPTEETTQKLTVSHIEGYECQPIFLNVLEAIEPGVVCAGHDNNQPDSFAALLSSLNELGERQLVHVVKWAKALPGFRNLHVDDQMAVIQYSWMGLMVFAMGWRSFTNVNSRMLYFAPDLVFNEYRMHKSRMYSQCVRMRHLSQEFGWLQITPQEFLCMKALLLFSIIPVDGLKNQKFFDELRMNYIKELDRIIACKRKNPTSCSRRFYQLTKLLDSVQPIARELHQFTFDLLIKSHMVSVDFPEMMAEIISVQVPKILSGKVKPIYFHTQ

By AC50 is commonly meant the concentration at which the activity in the assay is half-maximal. Take `c1cc2ccc3cccc4ccc(c1)c2c34`: the result in assay [1], in assay [3], in [5] and in assay [6] was inactive. Moreover, the concentration at half-maximal activity (AC50) in [2] is 39.9 µM (active) and 19.8 µM (active); in assay [4], 100 µM (active) and 37.1 µM (active); in [6] it was 5720 nM (active).
As to `ClC(Cl)=C(c1ccc(Cl)cc1)c1ccc(Cl)cc1`, the call in assay [1], in [2], in assay [3] and in [5] was inactive. Besides, the concentration at half-maximal activity (AC50) in assay [4] was 7.9 µM (active); in [6], 10000 nM (active).
For the compound `C[C@]12CCC(=O)C=C1CC[C@@H]1[C@@H]2CC[C@@]2(C)[C@H]1CC[C@]2(C)O`, the AC50 in assay [1] was 2.5 nM (active); in assay [7], 0.000725 µM (active); in assay [2] it was 2.25 nM (active); in assay [4], 0.00834 µM (active); in [8], 0.00739 µM (active); in [9] it was 0.00251 µM (active). Also, the AC50 in assay [6] was 11.6 nM (active).
For the compound `CC(c1ccc(O)cc1)(c1ccc(O)cc1)c1ccc(O)cc1`, the result in assay [1], in assay [7], in [2], in assay [3], in assay [4] and in [8] was inactive. In addition, the call in assay [5] and in [6] was inactive. The results for the half-maximal activity concentration (AC50) in [7], in assay [4] and in [8] were 0.314 µM (active), 0.688 µM (active) and 0.267 µM (active), respectively.
Consider `CC(C)(c1ccccc1)c1ccc(O)cc1`, for which the compound was called inactive in assay [1]. Further, the figures for the AC50 in assay [2], in assay [4] and in [6] were 992 nM (active), 2.77 µM (active) and 1560 nM (active), respectively.
`CCC(=O)O[C@H]1CC[C@H]2[C@@H]3CCC4=CC(=O)CC[C@]4(C)[C@H]3CC[C@]12C`: the AC50 was 27.7 nM (active) and 13.2 nM (active) in assay [1]; 0.0247 µM (active) in [7]; 10.9 nM (active) and 4.11 nM (active) in [2]; 29.8 nM (active) and 27.2 nM (active) in [4]; 29.8 nM (active) in assay [6]. Moreover, the compound was called inactive in assay [7] and in assay [10].
Take `CC(C)(O)C(=O)Nc1ccc([N+](=O)[O-])c(C(F)(F)F)c1`: the call in assay [1], in [2], in assay [5] and in assay [6] was inactive. The half-maximal activity concentration (AC50) in [4] was 36.1 µM (active).
Take `C[C@]12CCC(=O)C=C1CC[C@@H]1[C@@H]2CC[C@]2(C)C(=O)CC[C@@H]12`: the concentration at half-maximal activity (AC50) in [1] was 28.2 nM (active) and 100 nM (active); in assay [7], 0.379 µM (active); in [2], 19.2 nM (active) and 24 nM (active); in [4] it was 58.9 nM (active) and 39.4 nM (active); in [6], 552 nM (active). The outcome in [7] and in [6] was inactive.
On to `Clc1ccc(C(c2ccccc2Cl)C(Cl)(Cl)Cl)cc1` (stereo not drawn), for which the concentration at half-maximal activity (AC50) in assay [1] was 1580 nM (active); in [2] it was 858 nM (active); in assay [4], 0.998 µM (active); in assay [6] it was 824 nM (active).
As for `Oc1ccc(C(c2ccc(O)cc2)(C(F)(F)F)C(F)(F)F)cc1`, the AC50 was 101 nM (active) and 587 nM (active) in [1]; 7870 nM (active) in assay [2]; 52.6 µM (active) in assay [3]; 139 nM (active) and 360 nM (active) in assay [4]; 151 nM (active) and 386 nM (active) in [6]. The compound was called inactive in [7], in assay [2], in assay [3] and in assay [5].
On to `CCOC(=O)C(O)(c1ccc(Cl)cc1)c1ccc(Cl)cc1`, for which the result in assay [1], in [2], in assay [3] and in assay [5] was inactive. In addition, the AC50 is 28.4 µM (active) and 17.1 µM (active) in [4]; 9.66 µM (active) and 8.68 µM (active) in assay [6].
Turning to `Cc1cc(-c2ccc(N)c(C)c2)ccc1N`, the AC50 in assay [1] was 4.47 µM (active) and 11 µM (active) and 6.8 µM (active); in assay [4], 34.9 µM (active) and 61.3 µM (active) and 39.7 µM (active); in assay [6], 22.1 µM (active) and 10.6 µM (active). The call in [2] and in assay [3] was inactive.
